Experimental data reported in PubChem BioAssay (NCATS).
“And” between values parts separate entries of the source, which are not always exact repeats. Identical values can stand only once. Inconclusive results are not listed. A call without a number means that no potency is given here. Unmarked numbers belong to inactive results. The source made the active and inactive calls. Calls come from the whole dose curve; as a rule, active = well fitted inhibition curve with a large enough effect; inconclusive = small, poorly fitted or top-dose-only effect; inactive = flat fitted curve, though single readings scatter.

Key:
[1] = biological target: Calcium and integrin-binding protein 1 (Homo sapiens) (UniProt Q99828); experiment: Primary qHTS for Identification of Calcium Integrin Binding Protein 1 (CIB1) Competitor (AID 1508620); settings: CIB1-GST / FITC-alphaIIb peptide fluorescence polarization; series mostly up to 114 µM;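 note: GST tagged CIB1 binding a fluorescein labelled alphaIIb integrin peptide tracer; top concentration of the series differs between compounds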
Calcium and integrin-binding protein 1 (Homo sapiens), sequence (Q99828 whole entry, looked up): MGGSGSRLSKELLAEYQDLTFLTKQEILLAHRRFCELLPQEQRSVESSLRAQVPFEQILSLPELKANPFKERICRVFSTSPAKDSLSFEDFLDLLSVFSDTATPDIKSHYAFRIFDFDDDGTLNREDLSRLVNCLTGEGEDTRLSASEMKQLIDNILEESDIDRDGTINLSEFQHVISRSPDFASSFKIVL
How it was run: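 Fluorescence polarization competition: CIB1-GST (1 uM final) preincubated with compound 15 min at room temperature, then FITC-labeled alphaIIb peptide (100 nM final) added for another 15 min. Polarization read at Ex 480/Em 540.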

[2] = Primary qHTS for inhibitors of nuclear receptor binding SET domain protein 2 (NSD2) in an isogenic RCH-ACV NSD2 p.E1099K mutant (9B) (AID 1645876); settings: RCH-ACV (leukaemia line) NSD2 E1099K (9B) viability, CellTiter-Glo, 72 h; series mostly up to 44.9 µM; note: nearly all actives have a fitted effect of over 70% in size; note: potency is the fitted concentration of half-maximal effect

| Structure (SMILES) | Potency [1] | Potency [2] | activity change, negative = viability loss [2] |
| --- | --- | --- | --- |
| CCCC(=O)O[C@@H]1[C@@H]2[C@@H](OC(C)=O)[C@]3(C)C(=O)[C@H]4[C@@H](OC(C)=O)C(C)(C)C[C@H]4[C@]3(C)C(=O)[C@@]2(OC(C)=O)C[C@@H]1C | inactive | inactive | – |
| Oc1ccc(CNc2ccccc2F)c2cccnc12 | inactive | 12.9 µM (active) | – |
| CC(C)=CCC[C@](C)(O[C@@H]1O[C@H](CO[C@@H]2O[C@H](CO)[C@@H](O)[C@H](O)[C@H]2O)[C@@H](O)[C@H](O)[C@H]1O)C1CC[C@]2(C)[C@@H]1[C@H](O)CC1[C@@]3(C)CC[C@H](O[C@@H]4O[C@H](CO)[C@@H](O)[C@H](O)[C@H]4O[C@@H]4O[C@H](CO)[C@@H](O)[C@H](O)[C@H]4O)C(C)(C)[C@@H]3CC[C@]12C (stereo not given in full) | inactive | – | -10.6% [at 9.23 µM] |
| Cc1cc(=O)oc2c(C=O)c(O)ccc12 | inactive | 18.3 µM (active) | – |
| CC(C)C(C#N)O[C@@H]1O[C@H](CO[C@@H]2O[C@@H](C)[C@H](O)[C@@H](O)[C@H]2O)[C@@H](O)[C@H](O)[C@H]1O (stereo not given in full) | inactive | inactive | – |
| C[C@@H]1CC[C@]2(C(=O)O)CC[C@]3(C)C(=CCC4[C@@]5(C)CC[C@H](O)C(C)(C)C5C(O)C[C@]43C)[C@@H]2[C@]1(C)O (stereo not given in full) | inactive | inactive | – |
| CC(C)=CCC/C(C)=C/CO[C@@H]1O[C@H](CO)[C@@H](O)[C@H](O)[C@H]1O | inactive | inactive | – |
| O=C(Nc1ccn[nH]1)c1c(F)cccc1F | inactive | inactive | – |
| C=C1C(OC(C)=O)CCC2(C)CC3(OC)OC(=O)C(C)=C3CC12 (stereo not given) | inactive | inactive | – |
| OC[C@H]1O[C@@H](O[C@H]2[C@H](OCc3ccccc3)O[C@H](CO[C@@H]3OC[C@@H](O)[C@H](O)[C@H]3O)[C@@H](O)[C@@H]2O)[C@H](O)[C@@H](O)[C@@H]1O | inactive | inactive | – |
| CCCCc1nc2cc(/C=C/C(=O)NO)ccc2n1CCN(CC)CC | inactive | 258 nM (active) and 590 nM (active) | – |
| C=C1C[C@]23C[C@H]1CC[C@H]2[C@]1(C)CCC[C@@](C)(C(=O)O)[C@H]1[C@@H]3C(=O)O | inactive | inactive | – |
| CC1OC(OCC2OC(OC3CCC4(C)C(CCC5(C)C4CC=C4C6CC(C)(C)CCC6(C(=O)OC6OC(CO)C(O)C(O)C6O)CCC45C)C3(C)CO)C(O)C(O)C2O)C(O)C(O)C1O (stereo not given) | inactive | – | 3.81% [at 9.23 µM] |
| CC1=C2C3OC(=O)C(C)C3(O)CCC2(C)CCC1O (stereo not given) | inactive | inactive | – |
| C=C1C(=O)O[C@@H]2[C@H]1CCC(C)=C1CCC(=O)O[C@]12C | inactive | 9.16 µM (active) | – |
| CN1CCN(c2ccc(C(=O)Nc3n[nH]c4ccc(Cc5cc(F)cc(F)c5)cc34)c(NC3CCOCC3)c2)CC1 | inactive | 3.25 µM (active) and 4.68 µM (active) and 6.51 µM (active) | – |
| COC1C(CO)OC(n2cnc3c(=O)[nH]cnc32)C1O (stereo not given) | inactive | inactive | – |
| C=C1C(=O)OC2/C=C(\CO)CC/C=C(\C=O)CC(OC(=O)CC(C)C)C12 (stereo not given) | inactive | 4.01 µM (active) | – |
| C/C=C/C=C/C(=O)N1CC[C@]23c4ccccc4N[C@H]4N(C)c5cccc6c5[C@@]42CCN([C@H]6C2OC2(C)C)[C@H]13 (stereo not given in full) | inactive | inactive | – |
| [N-]=[N+]=N[C@]1(CO)O[C@@H](n2ccc(=O)[nH]c2=O)[C@@H](O)[C@@H]1O | inactive | inactive | – |
| O=C(O)/C=C/c1ccc(O)c(O[C@@H]2O[C@H](CO)[C@@H](O)[C@H](O)[C@H]2O)c1 | inactive | inactive | – |
| CC(=O)OC[C@@]12C(=O)C[C@@H](C)[C@]3(C[C@@H](c4ccoc4)O[C@H]3OC(C)=O)[C@H]1CCC[C@]21CO1 | inactive | 12.6 µM (active) | – |
| C=C1C(=O)OC2C1CCC(=C)C1CC(OC(C)=O)C(=C)C12 (stereo not given) | inactive | 10.3 µM (active) | – |
| CC(=O)O[C@@H]1[C@@H](O)[C@H](O[C@H]2CC[C@]34C[C@]35CC[C@]3(C)[C@@H]([C@@]6(C)CC[C@@H](C(C)(C)O)O6)[C@@H](O)C[C@@]3(C)[C@@H]5C[C@H](O[C@@H]3O[C@H](CO)[C@@H](O)[C@H](O)[C@H]3O)[C@H]4C2(C)C)OC[C@H]1O | inactive | inactive | – |
| OC[C@H]1O[C@@H](Oc2cc(O)c3c(c2)O[C@@H](c2ccc(O)cc2)[C@H](O)C3)[C@H](O)[C@@H](O)[C@@H]1O | inactive | inactive | – |
